Drawing on PubChem BioAssay (EPA / NIEHS), this text covers outcome and AC50 for five molecules.

Read-out in assay [1]: Macrophage colony-stimulating factor (MCSF), CSF1 (gene 1435)
The assay is described as follows: BSK_hDFCGF_MCSF: BioMAP Diversity Plus: hDFCGF Assay for Macrophage colony-stimulating factor (MCSF) Biomarker Activity (AID 2283060). Conditions: primary human foreskin fibroblasts; actives raise or lower the signal. The gist of the method: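 Human foreskin primary fibroblasts were treated with test chemical for 24 h, and M-CSF was then measured by ELISA. Data were fitted bidirectionally against DMSO as the negative control and activity baseline.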

A short description of assay [2]: BSK_hDFCGF_SRB: Viability Assessment in the BioMAP Diversity Plus: hDFCGF Assay (AID 2283061).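 Further: cells exposed to compound for 24 h before the read.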 As to conditions: primary human foreskin fibroblasts. The gist of the method:
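Human foreskin primary fibroblasts were treated with compound and assessed 24 h after dosing. Total protein was measured by sulforhodamine B staining (0.1% SRB after 10% TCA fixation, 560 nm read) as a cytotoxicity marker, with bidirectional fitting against DMSO baseline.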

Read-out in assay [3]: TIMP metallopeptidase inhibitor 1 (TIMP1), TIMP1 (gene 7076)
The assay is described as follows: BSK_hDFCGF_TIMP1: BioMAP Diversity Plus: hDFCGF Assay for TIMP metallopeptidase inhibitor 1 (TIMP1) Biomarker Activity (AID 2283062). As to conditions: primary human foreskin fibroblasts; actives raise or lower the signal. A digest of the protocol:
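Primary human foreskin fibroblasts in the hDFCGF system were dosed with compound for 24 h, then TIMP-1 was measured by ELISA. Activity was fitted bidirectionally relative to DMSO control; parallel SRB staining assessed cytotoxicity.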

Read-out in assay [4]: Monokine induced gamma interferon (MIG), CXCL9 (gene 4283)
The assay is described as follows: BSK_hDFCGF_MIG: BioMAP Diversity Plus: hDFCGF Assay for Monokine induced gamma interferon (MIG) Biomarker Activity (AID 2283063). Conditions: primary human foreskin fibroblasts; actives raise or lower the signal. The gist of the method: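 ELISA read-out of MIG from primary human dermal fibroblasts 24 h post-dosing. Gain or loss of signal fitted bidirectionally, DMSO as baseline.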

Read-out in assay [5]: Matrix Metallopeptidase 1 (MMP1), MMP1 (gene 4312)
The assay is described as follows: BSK_hDFCGF_MMP1: BioMAP Diversity Plus: hDFCGF Assay for Matrix Metallopeptidase 1 (MMP1) Biomarker Activity (AID 2283064). Conditions: primary human foreskin fibroblasts; actives raise or lower the signal. The gist of the method:
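hDFCGF primary fibroblasts (human foreskin); chemical added; 24 h; MMP1 by ELISA; bidirectional fit vs DMSO.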

Read-out in assay [6]: Vascular cell adhesion molecule 1 (VCAM1), VCAM1 (gene 7412)
The assay can be described thus: BSK_hDFCGF_VCAM1: BioMAP Diversity Plus: hDFCGF Assay for Vascular cell adhesion molecule 1 (VCAM1) Biomarker Activity (AID 2283065).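 On AC50: VCAM-1 protein level quantified by ELISA after 24 h chemical exposure.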 As to conditions: primary human foreskin fibroblasts; actives raise or lower the signal. The gist of the method:
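Primary human foreskin fibroblasts (hDFCGF system) were dosed with chemical and VCAM-1 was measured by ELISA 24 h later. Bidirectional curve fitting used DMSO as negative control and activity baseline.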

Read-out in assay [7]: Plasminogen activator inhibitor-1 (PAI1), SERPINE1 (gene 5054)
The assay is described as follows: BSK_hDFCGF_PAI1: BioMAP Diversity Plus: hDFCGF Assay for Plasminogen activator inhibitor-1 (PAI1) Biomarker Activity (AID 2283066). As to conditions: primary human foreskin fibroblasts; actives raise or lower the signal. A digest of the protocol: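 Human foreskin fibroblasts in the hDFCGF system were dosed with compound for 24 h; PAI-1 was quantified by ELISA. Bidirectional curve fitting used DMSO as negative control and baseline.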

Read-out in assay [8]: Intercellular Adhesion Molecule 1 (ICAM1), ICAM1 (gene 3383)
The assay is described as follows: BSK_KF3CT_ICAM1: BioMAP Diversity Plus: KF3CT Assay for Intercellular Adhesion Molecule 1 (ICAM1) Biomarker Activity (AID 2283067). As to conditions: primary human keratinocytes with fibroblasts; actives raise or lower the signal. A digest of the protocol:
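Human keratinocyte plus foreskin fibroblast primary co-culture was exposed to chemical for 24 h. ICAM-1 was then quantified by ELISA, and the data were fit bidirectionally against DMSO as the negative control and baseline.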

Read-out in assay [9]: Interferon-gamma inducible Protein 10 (IP10), CXCL10 (gene 3627)
The assay can be described thus: BSK_KF3CT_IP10: BioMAP Diversity Plus: KF3CT Assay for Interferon-gamma inducible Protein 10 (IP10) Biomarker Activity (AID 2283068). As to conditions: primary human keratinocytes with fibroblasts; actives raise or lower the signal. A digest of the protocol:
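ELISA read-out of IP-10 after 24 h chemical dosing of human skin primary co-culture (keratinocytes, foreskin fibroblasts). Gain or loss of signal relative to DMSO, bidirectional curve fit.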

A short description of assay [10]: BSK_KF3CT_SRB: Viability Assessment in the BioMAP Diversity Plus: KF3CT Assay (AID 2283069).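 Further: fitted for both signal gain and loss against DMSO baseline.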 Conditions: primary human keratinocytes with fibroblasts. A digest of the protocol: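 Keratinocytes co-cultured with foreskin fibroblasts (human primary); chemical added, 24 h; fix 10% TCA, stain 0.1% SRB, A560. Bidirectional fit vs DMSO.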
Read-out in assay [11]: Interleukin-1 alpha (IL1a), IL1A (gene 3552)
The assay is described as follows: BSK_KF3CT_IL1a: BioMAP Diversity Plus: KF3CT Assay for Interleukin-1 alpha (IL1a) Biomarker Activity (AID 2283070). As to conditions: primary human keratinocytes with fibroblasts; actives raise or lower the signal. A digest of the protocol: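 Chemicals were dosed onto co-cultured human keratinocytes and foreskin fibroblasts, IL-1a was quantified by ELISA at 24 h, and activity was fitted in both directions relative to DMSO controls.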

Read-out in assay [12]: TIMP metallopeptidase inhibitor 2 (TIMP2), TIMP2 (gene 7077)
The assay is described as follows: BSK_KF3CT_TIMP2: BioMAP Diversity Plus: KF3CT Assay for TIMP metallopeptidase inhibitor 2 (TIMP2) Biomarker Activity (AID 2283071). As to conditions: primary human keratinocytes with fibroblasts; actives raise or lower the signal. The gist of the method:
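Human primary keratinocyte/foreskin fibroblast co-culture dosed with chemical and sampled at 24 h. TIMP-2 levels quantified by ELISA; bidirectional fitting against DMSO negative control as baseline.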

Read-out in assay [13]: C-C motif chemokine 2 (Homo sapiens) (UniProt P13500)
The assay can be described thus: BSK_KF3CT_MCP1: BioMAP Diversity Plus: KF3CT Assay for Monocyte Chemoattractant Protein 1 (MCP1/CCL2) Biomarker Activity (AID 2283073). As to conditions: primary human keratinocytes with fibroblasts; actives raise or lower the signal. The gist of the method: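 Human keratinocyte plus foreskin fibroblast primary co-culture exposed to chemical for 24 h. MCP-1 levels measured by ELISA. Bidirectional curve fitting relative to DMSO negative control as baseline.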

Read-out in assay [14]: Matrix Metallopeptidase 9 (MMP9), MMP9 (gene 4318)
The assay can be described thus: BSK_KF3CT_MMP9: BioMAP Diversity Plus: KF3CT Assay for Matrix Metallopeptidase 9 (MMP9) Biomarker Activity (AID 2283074).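 On AC50: MMP9 protein level quantified by ELISA in the co-culture.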 As to conditions: primary human keratinocytes with fibroblasts; actives raise or lower the signal. The gist of the method: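 Human keratinocyte/foreskin fibroblast co-culture; compound added; 24 h; MMP-9 by ELISA; bidirectional fit vs DMSO baseline.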

Read-out in assay [15]: urokinase plasminogen activator (uPA), PLAU (gene 5328)
The assay is described as follows: BSK_KF3CT_uPA: BioMAP Diversity Plus: KF3CT Assay for urokinase plasminogen activator (uPA) Biomarker Activity (AID 2283075). As to conditions: primary human keratinocytes with fibroblasts; actives raise or lower the signal. The gist of the method:
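ELISA readout of uPA, analyzed for signal gain or loss relative to DMSO, from a human primary keratinocyte–foreskin fibroblast co-culture measured 24 h after chemical treatment.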

Read-out in assay [16]: CD40, CD40 (gene 958)
The assay can be described thus: BSK_LPS_CD40: BioMAP Diversity Plus: LPS Assay for CD40 Biomarker Activity (AID 2283076). Conditions: primary human HUVEC with PBMC; actives raise or lower the signal. The gist of the method: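 Primary human umbilical vein endothelial cells co-cultured with peripheral blood mononuclear cells, LPS-stimulated, were dosed with chemical and read 24 h later. CD40 levels were measured by ELISA and fitted bidirectionally against DMSO as negative control and baseline.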

Read-out in assay [17]: E-selectin (Homo sapiens) (UniProt P16581)
The assay can be described thus: BSK_LPS_Eselectin: BioMAP Diversity Plus: LPS Assay for Eselectin Biomarker Activity (AID 2283077). Conditions: primary human HUVEC with PBMC; actives raise or lower the signal. A digest of the protocol: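 Human umbilical vein endothelial cells co-cultured with peripheral blood mononuclear cells under LPS stimulation; E-selectin measured by ELISA 24 h after chemical dosing. Activity fitted bidirectionally against DMSO as negative control and baseline.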

Read-out in assay [18]: Interleukin-8 (IL8), CXCL8 (gene 3576)
The assay is described as follows: BSK_LPS_IL8: BioMAP Diversity Plus: LPS Assay for Interleukin-8 (IL8) Biomarker Activity (AID 2283078). As to conditions: primary human HUVEC with PBMC; actives raise or lower the signal. A digest of the protocol:
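Human umbilical vein endothelial cells co-cultured with PBMC were stimulated with LPS; IL-8 levels were measured by ELISA 24 h after chemical dosing. Activity was fitted bidirectionally against DMSO as negative control and baseline.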

Assay [19] is described as follows: BSK_LPS_SRB: Viability Assessment in the BioMAP Diversity Plus: LPS Assay (AID 2283079).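 Further: total protein by sulforhodamine B absorbance as a cytotoxicity measure; measured one day after compound addition; fitted in both directions against DMSO so loss or gain of signal counts.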 As to conditions: primary human HUVEC with PBMC. The gist of the method: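 Human umbilical vein endothelial cells co-cultured with PBMC (LPS system) were dosed for 24 h. Total protein was stained with 0.1% sulforhodamine B after 10% TCA fixation, read at 560 nm, and fitted bidirectionally against DMSO baseline.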

Read-out in assay [20]: Interleukin-1 alpha (IL1a), IL1A (gene 3552)
The assay can be described thus: BSK_LPS_IL1a: BioMAP Diversity Plus: LPS Assay for Interleukin-1 alpha (IL1a) Biomarker Activity (AID 2283080). As to conditions: primary human HUVEC with PBMC; actives raise or lower the signal. The gist of the method:
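Human umbilical vein endothelial cells co-cultured with peripheral blood mononuclear cells were LPS-stimulated and exposed to test chemicals for 24 h. IL-1 alpha was quantified by ELISA, with bidirectional curve fitting against DMSO as the negative control and baseline.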

“And” between values parts separate entries of the source, which are not always exact repeats. Equal values may be shown once. Some structures have more than one record in an assay (separate samples or runs), and their calls can disagree. The source made the active and inactive calls. How the source made its calls: active means hit-call score of the fitted dose curve at least 0.9, where 1 is the maximum; inactive means score below 0.9.

As a reminder, the AC50 is the midpoint of the concentration-response curve, whichever way the signal moves.

Chain of E-selectin (Homo sapiens) (P16581 whole entry, looked up): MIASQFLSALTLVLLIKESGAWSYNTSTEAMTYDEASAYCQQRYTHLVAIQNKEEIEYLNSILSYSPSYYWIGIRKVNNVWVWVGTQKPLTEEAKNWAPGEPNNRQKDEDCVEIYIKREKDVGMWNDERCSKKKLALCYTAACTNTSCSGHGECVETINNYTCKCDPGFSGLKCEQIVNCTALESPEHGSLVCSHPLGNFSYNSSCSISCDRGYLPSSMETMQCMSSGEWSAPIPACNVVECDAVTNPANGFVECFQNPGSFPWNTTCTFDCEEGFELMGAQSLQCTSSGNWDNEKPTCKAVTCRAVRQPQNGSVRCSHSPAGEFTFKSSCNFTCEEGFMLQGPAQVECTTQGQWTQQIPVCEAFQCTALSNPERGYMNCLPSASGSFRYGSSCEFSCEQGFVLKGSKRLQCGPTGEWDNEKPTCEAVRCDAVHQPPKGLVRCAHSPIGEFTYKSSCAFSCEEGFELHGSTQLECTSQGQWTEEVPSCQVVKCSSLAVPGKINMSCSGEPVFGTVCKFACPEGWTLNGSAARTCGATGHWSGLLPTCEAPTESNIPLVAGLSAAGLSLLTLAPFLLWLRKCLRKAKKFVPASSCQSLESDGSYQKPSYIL

`OCC(F)(F)C(F)(F)C(F)(F)CO`: the outcome in assay [1], in [2], in assay [3], in assay [4], in assay [5] and in assay [6] was inactive. For the same molecule, the result in assay [7], in assay [8], in assay [9], in [10], in assay [11] and in assay [12] was inactive. Moreover, the result in assay [13], in assay [14], in [15], in [16], in assay [17] and in assay [18] was inactive. Also, the result in assay [19] and in assay [20] was inactive.

Turning to `NC(O)(C(F)(F)F)C(F)(F)F`, the outcome in assay [1], in assay [2], in assay [3], in assay [4], in assay [5] and in [6] was inactive. Moreover, the outcome in [7], in assay [8], in assay [9], in assay [10], in [11] and in [12] was inactive. Besides, the outcome in assay [13], in assay [14], in [15], in [16], in assay [17] and in assay [18] was inactive. In addition, the outcome in assay [19] and in assay [20] was inactive. For the same molecule, the AC50 in [18] was 5.33 µM (active).

`OCC(F)(F)C(F)(F)C(F)(F)C(F)(F)C(F)(F)C(F)(F)C(F)(F)C(F)(F)CO`: the AC50 in assay [1] is 47.9 µM (active) and 46.7 µM (active); in [2], 38.3 µM (active) and 54.8 µM (active); in assay [3], 46.7 µM (active) and 54.5 µM (active); in assay [4], 44 µM (active) and 45.1 µM (active); in [5] it was 55.2 µM (active) and 48.8 µM (active); in [6] it was 42.5 µM (active) and 21.8 µM (active). For the same molecule, the AC50 was 54.9 µM (active) and 56.4 µM (active) in [7]; 42.4 µM (active) and 42.7 µM (active) in [8]; 35.2 µM (active) in assay [9]; 50.9 µM (active) and 44.1 µM (active) in assay [10]; 50.4 µM (active) in assay [11]; 55.2 µM (active) and 48.6 µM (active) in assay [12]. Besides, the AC50 in assay [14] was 50.3 µM (active) and 49.4 µM (active); in assay [17], 0.559 µM (active). Besides, the result in assay [9], in assay [11], in assay [15], in assay [16], in assay [17] and in assay [18] was inactive. In addition, the outcome in assay [19] and in [20] was inactive.

With `O=S(=O)(O)CCC(F)(F)C(F)(F)C(F)(F)C(F)(F)C(F)(F)C(F)(F)C(F)(F)C(F)(F)F`, the result in [1], in assay [3], in [4], in assay [5], in [6] and in [7] was inactive. The outcome in assay [8], in [9], in assay [10], in [11], in [12] and in assay [13] was inactive. Also, the outcome in assay [14], in [15], in [16], in assay [17], in assay [18] and in assay [19] was inactive. Also, the AC50 in [2] was 54.3 µM (active) and 24.7 µM (active); in [5], 30 µM (active); in assay [11], 7.84 µM (active); in [20] it was 47.3 µM (active) and 44.8 µM (active).

Consider `O=C(Cl)C(F)(F)C(F)(F)C(F)(F)C(F)(F)C(F)(F)C(F)(F)C(F)(F)F`, for which the result in assay [1], in [2], in assay [3], in assay [4], in assay [5] and in assay [6] was inactive. Besides, the outcome in [7], in assay [8], in assay [9], in assay [10], in assay [11] and in assay [12] was inactive. Also, the outcome in assay [13], in [14], in assay [15], in assay [16], in [17] and in [18] was inactive. Further, the result in assay [19] and in [20] was inactive. Further, the AC50 in assay [3] was 26.4 µM (active); in assay [18], 20.2 µM (active) and 16.6 µM (active).
